# Reference: paper PMC11062922 (Nature Chemical Biology, 2023)
# Columns and labels:
# Design in all cases: species or system human, MV4-11 + K-562 + COLO205 + SK-N-BE2 + OVCAR-8
# [1] = tested on: ACVR1; conditions: read-out: apparent Kd; compound concentrations:100 nM and 1000 nM (sheet 'Samples'); n = 1
# [2] = tested on: CDK4; conditions: read-out: apparent Kd; compound concentrations:100 nM and 1000 nM (sheet 'Samples'); n = 1
# [3] = tested on: TP53RK; conditions: read-out: apparent Kd; compound concentrations:100 nM and 1000 nM (sheet 'Samples'); n = 1
# [4] = tested on: ADCK1; conditions: read-out: apparent Kd; compound concentrations: 100 nM and 1000 nM (sheet 'Samples'), CATDS: 1.95230654661257E-2; n = 1
# [5] = tested on: AKT1; conditions: read-out: apparent Kd; compound concentrations: 100 nM and 1000 nM (sheet 'Samples'), CATDS: 2.9179929134034902E-2; n = 1
# [6] = tested on: AKT2; conditions: read-out: apparent Kd; compound concentrations: 100 nM and 1000 nM (sheet 'Samples'), CATDS: 2.7091450445171202E-2; n = 1
# [7] = tested on: CDC42BPA; conditions: read-out: apparent Kd; compound concentrations: 100 nM and 1000 nM (sheet 'Samples'), CATDS: 1.9780691565578001E-2; n = 1
# [8] = tested on: CDC42BPB; conditions: read-out: apparent Kd; compound concentrations: 100 nM and 1000 nM (sheet 'Samples'), CATDS: 1.71408665149138E-2; n = 1
# [9] = tested on: CDK17; conditions: read-out: apparent Kd; compound concentrations: 100 nM and 1000 nM (sheet 'Samples'), CATDS: 1.7217162863952602E-2; n = 1
# [10] = tested on: CIT; conditions: read-out: apparent Kd; compound concentrations: 100 nM and 1000 nM (sheet 'Samples'), CATDS: 2.24347173261998E-2; n = 1
# [11] = tested on: GSK3A; conditions: read-out: apparent Kd; compound concentrations: 100 nM and 1000 nM (sheet 'Samples'), CATDS: 4.2719516683869502E-2; n = 1
# [12] = tested on: GSK3B; conditions: read-out: apparent Kd; compound concentrations: 100 nM and 1000 nM (sheet 'Samples'), CATDS: 3.83672032367414E-2; n = 1
# [13] = tested on: IKBKE; conditions: read-out: apparent Kd; compound concentrations: 100 nM and 1000 nM (sheet 'Samples'), CATDS: 1.7325644717854999E-2; n = 1
# [14] = tested on: IRAK3; conditions: read-out: apparent Kd; compound concentrations: 100 nM and 1000 nM (sheet 'Samples'), CATDS: 2.0418472541538401E-2; n = 1
# [15] = tested on: JAK2; conditions: read-out: apparent Kd; compound concentrations: 100 nM and 1000 nM (sheet 'Samples'), CATDS: 0.192481748469752; n = 1
# [16] = tested on: LATS1; conditions: read-out: apparent Kd; compound concentrations: 100 nM and 1000 nM (sheet 'Samples'), CATDS: 3.9734792534973799E-2; n = 1
# [17] = tested on: MARK2; conditions: read-out: apparent Kd; compound concentrations: 100 nM and 1000 nM (sheet 'Samples'), CATDS: 2.5049968914142899E-2; n = 1
# [18] = tested on: MARK3; conditions: read-out: apparent Kd; compound concentrations: 100 nM and 1000 nM (sheet 'Samples'), CATDS: 2.50648330516796E-2; n = 1
# [19] = tested on: MARK4; conditions: read-out: apparent Kd; compound concentrations: 100 nM and 1000 nM (sheet 'Samples'), CATDS: 2.22913749693762E-2; n = 1
# [20] = tested on: MTOR; conditions: read-out: apparent Kd; compound concentrations: 100 nM and 1000 nM (sheet 'Samples'), CATDS: 2.8143895354302499E-2; n = 1
# [21] = tested on: PAK4; conditions: read-out: apparent Kd; compound concentrations: 100 nM and 1000 nM (sheet 'Samples'), CATDS: 7.9705302542388501E-2; n = 1
# [22] = tested on: PAK6; conditions: read-out: apparent Kd; compound concentrations: 100 nM and 1000 nM (sheet 'Samples'), CATDS: 0.106835733020908; n = 1
# [23] = tested on: PI4KB; conditions: read-out: apparent Kd; compound concentrations: 100 nM and 1000 nM (sheet 'Samples'), CATDS: 2.3618528560732301E-2; n = 1
# [24] = tested on: PIK3CA; conditions: read-out: apparent Kd; compound concentrations: 100 nM and 1000 nM (sheet 'Samples'), CATDS: 5.0539059632895601E-2; n = 1
# [25] = tested on: PIK3CD; conditions: read-out: apparent Kd; compound concentrations: 100 nM and 1000 nM (sheet 'Samples'), CATDS: 6.1879573349501601E-2; n = 1
# [26] = tested on: PIM2; conditions: read-out: apparent Kd; compound concentrations: 100 nM and 1000 nM (sheet 'Samples'), CATDS: 1.8579492636517099E-2; n = 1
# [27] = tested on: PKN1; conditions: read-out: apparent Kd; compound concentrations: 100 nM and 1000 nM (sheet 'Samples'), CATDS: 3.3974214988559501E-2; n = 1
# [28] = tested on: PKN2; conditions: read-out: apparent Kd; compound concentrations: 100 nM and 1000 nM (sheet 'Samples'), CATDS: 1.8056964738192099E-2; n = 1
# [29] = tested on: PKN3; conditions: read-out: apparent Kd; compound concentrations: 100 nM and 1000 nM (sheet 'Samples'), CATDS: 6.5050017907180402E-2; n = 1
# [30] = tested on: PRKACA; conditions: read-out: apparent Kd; compound concentrations: 100 nM and 1000 nM (sheet 'Samples'), CATDS: 2.14323323603763E-2; n = 1
# [31] = tested on: PRKACB; conditions: read-out: apparent Kd; compound concentrations: 100 nM and 1000 nM (sheet 'Samples'), CATDS: 2.3381704422051099E-2; n = 1
# [32] = tested on: PRKACG; conditions: read-out: apparent Kd; compound concentrations: 100 nM and 1000 nM (sheet 'Samples'), CATDS: 2.46536070948064E-2; n = 1
# [33] = tested on: PRKAG1; conditions: read-out: apparent Kd; compound concentrations: 100 nM and 1000 nM (sheet 'Samples'), CATDS: 2.0047926729344401E-2; n = 1
# [34] = tested on: PRKCD; conditions: read-out: apparent Kd; compound concentrations: 100 nM and 1000 nM (sheet 'Samples'), CATDS: 1.7220600193925E-2; n = 1
# [35] = tested on: PRKG1; conditions: read-out: apparent Kd; compound concentrations: 100 nM and 1000 nM (sheet 'Samples'), CATDS: 2.2056800835646401E-2; n = 1
# [36] = tested on: PRKX;PRKY; conditions: read-out: apparent Kd; compound concentrations: 100 nM and 1000 nM (sheet 'Samples'), CATDS: 5.5547171780811498E-2; n = 1
# [37] = tested on: ROCK2; conditions: read-out: apparent Kd; compound concentrations: 100 nM and 1000 nM (sheet 'Samples'), CATDS: 2.36815478984151E-2; n = 1
# [38] = tested on: RPS6KA4; conditions: read-out: apparent Kd; compound concentrations: 100 nM and 1000 nM (sheet 'Samples'), CATDS: 1.94570911667616E-2; n = 1
# [39] = tested on: RPS6KA5; conditions: read-out: apparent Kd; compound concentrations: 100 nM and 1000 nM (sheet 'Samples'), CATDS: 1.9053083137800499E-2; n = 1
# [40] = tested on: RPS6KB1; conditions: read-out: apparent Kd; compound concentrations: 100 nM and 1000 nM (sheet 'Samples'), CATDS: 1.8709076421106301E-2; n = 1
# [41] = tested on: STK16; conditions: read-out: apparent Kd; compound concentrations: 100 nM and 1000 nM (sheet 'Samples'), CATDS: 1.87060817181595E-2; n = 1
# [42] = tested on: TAOK2; conditions: read-out: apparent Kd; compound concentrations: 100 nM and 1000 nM (sheet 'Samples'), CATDS: 1.8592761990064401E-2; n = 1
# [43] = tested on: TGFBR1; conditions: read-out: apparent Kd; compound concentrations: 100 nM and 1000 nM (sheet 'Samples'), CATDS: 1.75354561240674E-2; n = 1
smiles,measurement,setting,value
CN1C(=O)[C@@H](NC(=O)c2cc(Cc3ccccc3)on2)COc2ccccc21 [GSK481],potency estimated from few doses,[1],1.27 µM
same,potency estimated from few doses,[2],1.98 µM
same,potency estimated from few doses,[3],2.04 µM
CCn1c(-c2nonc2N)nc2c(C#CC(C)(C)O)ncc(OCC3CCNCC3)c21.O=C(O)C(F)(F)F [GSK554170A],potency estimated from few doses,[4],1.5 µM
same,potency estimated from few doses,[5],0.52 µM
same,potency estimated from few doses,[6],0.616 µM
same,potency estimated from few doses,[7],1.44 µM
same,potency estimated from few doses,[8],2.43 µM
same,potency estimated from few doses,[9],2.39 µM
same,potency estimated from few doses,[10],0.993 µM
same,potency estimated from few doses,[11],0.24 µM
same,potency estimated from few doses,[12],0.295 µM
same,potency estimated from few doses,[13],2.32 µM
same,potency estimated from few doses,[14],1.31 µM
same,potency estimated from few doses,[15],0.0251 µM
same,potency estimated from few doses,[16],0.275 µM
same,potency estimated from few doses,[17],0.744 µM
same,potency estimated from few doses,[18],0.743 µM
same,potency estimated from few doses,[19],1.01 µM
same,potency estimated from few doses,[20],0.564 µM
same,potency estimated from few doses,[21],0.0846 µM
same,potency estimated from few doses,[22],0.0551 µM
same,potency estimated from few doses,[23],0.865 µM
same,potency estimated from few doses,[24],0.178 µM
same,potency estimated from few doses,[25],0.126 µM
same,potency estimated from few doses,[26],1.78 µM
same,potency estimated from few doses,[27],0.375 µM
same,potency estimated from few doses,[28],1.98 µM
same,potency estimated from few doses,[29],0.116 µM
same,potency estimated from few doses,[30],1.13 µM
same,potency estimated from few doses,[31],0.888 µM
same,potency estimated from few doses,[32],0.775 µM
same,potency estimated from few doses,[33],1.38 µM
same,potency estimated from few doses,[34],2.38 µM
same,potency estimated from few doses,[35],1.04 µM
same,potency estimated from few doses,[36],0.151 µM
same,potency estimated from few doses,[37],0.859 µM
same,potency estimated from few doses,[38],1.52 µM
same,potency estimated from few doses,[39],1.63 µM
same,potency estimated from few doses,[40],1.74 µM
same,potency estimated from few doses,[41],1.74 µM
same,potency estimated from few doses,[42],1.78 µM
same,potency estimated from few doses,[43],2.21 µM
